Several values for one entry are separate records, joined by “and”; a condition that tells them apart may be missing. Equal entries are not always repeated. About 1,500 (0.58%) of roughly 260,000 compounds were called active. About 5% were inconclusive and are not listed.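 The calls were made as follows: active = inhibition above a set limit at one or more doses, reproduced on every date tested; inconclusive = results disagree between test dates, or hit never tested in dose response; inactive = the rest.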 The list is a sample of the results. Entries with a potency or affinity are not part of this list.
These molecules were tested against Virion infectivity factor (Human immunodeficiency virus type 1 group M subtype B (isolate BH10)) + Virion infectivity factor (Human immunodeficiency virus type 1 group M subtype B (isolate BRU/LAI)) + Virion infectivity factor (Human immunodeficiency virus type 1 group M subtype B (isolate PCV12)) + Virion infectivity factor (Human immunodeficiency virus type 1 group M subtype B (isolate HXB2)) + DNA dC->dU-editing enzyme APOBEC-3G (Homo sapiens) (UniProt P69720+P69721+P69722+P69723+Q9HC16) (assay: inhibitors of Vif binding to APOBEC3G peptide, primary screen, biochemical, TR-FRET, GST-Vif 1-94, biotin-A3G peptide, dose response retest (AID 1117319;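 also: Vif residues 1-94 fused to GST binding biotinylated APOBEC3G peptide 110-148; 0% = full assay without inhibitor and 100% = GST in place of GST-Vif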)). Details: hits give high values.

inhibition, inactive:
CCOC(=O)c1ccc(Oc2nc(N(C)C)nc(N3CCOCC3)n2)cc1 -15.9%
CN1CCN(c2nnc(-c3ccc(Cl)cc3)c3ccccc23)CC1 3.71%
Cc1ccc(C)c(/C=N/n2cc(-c3ccccc3)[nH]c2=S)c1 -9.36%
Cc1cc(-c2ccc(Cl)cc2)c(C#N)c(N)n1 -1.08%
Cc1ccc(-c2cc(-c3ccc(C)o3)nc(N)c2C#N)cc1 27.2%
Cc1ccc(-c2cc(-c3ccc(Cl)cc3)c(C#N)c(N)n2)o1 24.5%
Cc1ccc(-c2cc(-c3ccc(F)cc3)c(C#N)c(N)n2)o1 18.2%
Cc1ccc(CNC(=O)c2ccc(CN3CCOCC3)cc2)cc1 32.3%
Cc1[nH]c2ccccc2c1C(=O)NS(=O)(=O)Nc1ccc(Cl)cc1 12.1%
CN(C)S(=O)(=O)c1ccc(C(=O)Nc2nnc(-c3cccs3)o2)cc1 27.3%
O=C(Nc1ccc(N2CCN(C(=O)c3ccc(Cl)cc3)CC2)cc1)c1ccc(Br)o1 10.6% and 6.22%
CCOC(=O)c1c(NC(=O)Cc2cccs2)sc2c1CCCC2 -5.96%
COC(=O)c1c(NC(=O)Cc2cccs2)sc2c1CCCC2 29.5%
O=c1c2cc(N3CCOCC3)ccc2[nH]c(=S)n1CCN1CCCC1 12.5%
O=c1c2cc(N3CCOCC3)ccc2[nH]c(=S)n1Cc1ccccc1Cl -15.9%
O=c1c2cc(N3CCOCC3)ccc2[nH]c(=S)n1Cc1ccc(Cl)cc1 -2.52%
CCCCn1c(=S)[nH]c2ccc(N3CCOCC3)cc2c1=O -3.86%
CN(C)C(CNS(=O)(=O)c1ccc(F)cc1)c1cccnc1 (stereo unspecified) -1.58%
CN(C)S(=O)(=O)c1ccc(Cl)c(C(=O)NNC(=O)c2ccc3c(c2)OCO3)c1 -8.17%
Cc1ccsc1C(=O)NC(C)c1ccc2c(c1)OCO2 (stereo unspecified) 0.99%
CCSc1nnc(Nc2ccc(C)cc2)s1 1.17%
CC(C)C12CN3CC(C(C)C)(CN(C1)C3c1ccc3c(c1)OCO3)C2=O (stereo unspecified) 2.83%
Cc1ccc2oc(-c3ccc(NC(=O)c4ccncc4)cc3O)nc2c1 -2%
O=C(COC(=O)c1ccc(S(=O)(=O)C(F)F)cc1)Nc1cccnc1Cl 10.1%
Cc1cc(C)n2nc(SCC(=O)N3CCC(C(=O)O)CC3)nc2n1 0.2%
Cc1cccc(OCc2nnc(NC(=O)Cc3cccs3)s2)c1 -15.6%
Clc1ccccc1Oc1cnc2ccccc2n1 31.7%
C[C@@H]1O[C@@H](OC[C@H]2O[C@@H](Oc3c(-c4ccc(O)c(O)c4)oc4cc(O)cc(O)c4c3=O)[C@H](O)[C@@H](O)[C@@H]2O)[C@H](O)[C@H](O)[C@H]1O -12%
O=c1c(O[C@@H]2O[C@H](CO)[C@@H](O)[C@H](O)[C@H]2O)c(-c2ccc(O)c(O)c2)oc2cc(O)cc(O)c12 -5.92%
O=c1c(OC2OC(CO)C(O)C(O)C2O)c(-c2ccc(O)c(O)c2)oc2cc(O)cc(O)c12 (stereo unspecified) -4.71%
COc1ccc(-c2oc3c(CC=C(C)C)c(O[C@@H]4O[C@H](CO)[C@@H](O)[C@H](O)[C@H]4O)cc(O)c3c(=O)c2O[C@@H]2O[C@@H](C)[C@H](O)[C@@H](O)[C@H]2O)cc1 0.27%
CN(C)C(CNC(=O)CCc1c[nH]c2ccccc12)c1ccccc1 (stereo unspecified) 0.02%
O=C(COC(=O)C1CCN(S(=O)(=O)c2cccs2)CC1)Nc1ccccc1 -2.54%
CCN(Cc1ccccc1)C(=O)Cn1c(C(C)O)nc2ccccc21 (stereo unspecified) -14.7%
CC(=O)OC1C(OC(C)=O)C2C(C)CC3OC(=O)C(C)C3CC2(C)C1OC(C)=O (stereo unspecified) 1.67%
COc1ccc(C(OCC(O)CNCCc2ccc(S(N)(=O)=O)cc2)c2ccc(OC)cc2)cc1 (stereo unspecified) -0.36%
CC(=O)c1ccc(-n2c(CCC(=O)O)ccc2-c2cccs2)cc1 7.93%
Cc1ccc(-n2c(CCC(=O)O)ccc2-c2cccs2)cc1 9.93%
Cc1c(C(=O)Nc2ccccc2-c2ccccc2)cccc1[N+](=O)[O-] 22.9%
Cc1ccccc1CNC(=O)c1ccc(Cl)c([N+](=O)[O-])c1 3.74%
Cc1nn(C)cc1CNC(=O)c1cccc(Cl)c1 0.88%
COCC(C)OC(=O)c1c(N)n(-c2ccc(OC)c(OC)c2)c2nc3ccccc3nc12 (stereo unspecified) 7.95%
COc1cc(/C=C/C(=O)OCC(=O)Nc2ccc3c(c2)OCCO3)ccc1OCC#N -0.31%
N#CC1=C2C=Cc3ccccc3N2CCCC1=O 6.87%
Cc1ccc(C)c(-n2c(Cc3cc(=O)[nH]c(=O)[nH]3)nnc2SC(C)C)c1 71.3%
COC(=O)C(C)Sc1nnc(Cc2cc(=O)[nH]c(=O)[nH]2)n1-c1ccc(OC)cc1 (stereo unspecified) 7.85%
Cn1c(=O)c2c(nc(CN3CCN(C(=O)c4ccco4)CC3)n2Cc2cccc(Cl)c2)n(C)c1=O 7.79%
COc1ccccc1OCC(=O)N1CCCC(Nc2cccc(F)c2)C1 (stereo unspecified) -1.81%
COCC(=O)n1nc(-c2ccccc2)nc1NCc1ccc(N(C)C)cc1 -5.23%
Cc1cc(C)n(CC(=O)N2CCc3ccccc32)c(=O)c1C#N -19.3%
Cc1cc(O)ccc1C1(c2ccc(O)cc2C)OC(=O)c2ccccc21 -0.95%
O=C1OC2(c3ccccc31)c1ccccc1-c1ccccc12 -7.13%
Cc1cccc(NC(=O)CN2CCN(C(=O)c3oc4c(Cl)cccc4c3C)CC2)c1C -10%
Cc1cccc(Nc2nc(N)c([N+](=O)[O-])c(N3CC(C)OC(C)C3)n2)c1 (stereo unspecified) -1.71%
COC(Cc1n[nH]c(=S)n1-c1ccc(Cl)cc1)OC -7.57%
COC(Cc1nnc(SC)n1-c1ccccc1)OC 6.71%
Cc1ccc(C2N(c3ccccc3)C(=S)N3CCCN23)cc1 (stereo unspecified) 19.3%
O=C(O)c1cc(S(=O)(=O)O)cc(Nc2c3ccccc3nc3ccccc23)c1O 5.42%
COc1ccccc1Nc1ccc2c(O)cc(S(=O)(=O)O)cc2c1 15.2%
O=S(=O)(O)c1ccc(O)c2cc(Nc3ccccc3)ccc12 -8.31%
O=C(O)c1cc2cc(S(=O)(=O)O)ccc2cc1O 26.7%
Nc1ccc(C(=O)Nc2ccc3cc(S(=O)(=O)O)ccc3c2)cc1 7.06%
CC(=O)Nc1ccc2c(O)cc(S(=O)(=O)O)cc2c1 19.9%
Nc1ccc(C(=O)Nc2ccc3c(O)cc(S(=O)(=O)O)cc3c2)cc1 29.1%
O=C(O)c1cc(NS(=O)(=O)c2ccc3ccccc3c2)ccc1O -12.2%
COc1ccccc1CNC(=O)CNC(=O)Cn1cnc2ccccc2c1=O 8.94%
COC(=O)c1c(NC(=O)C2(C)Cc3ccccc3C(=O)O2)sc2c1CCCC2 (stereo unspecified) 20.6%
O=C(Nc1nnc(Cc2ccccc2)s1)C1CCC1 6.12%
NC(=O)CN(N=Nc1cccc([N+](=O)[O-])c1)c1cccc([N+](=O)[O-])c1 10.3%
COc1ccccc1C(=O)NC(CCSC)C(=O)NNC(=O)c1ccc(F)cc1 (stereo unspecified) -6.52%
CCCN(C(=O)c1cc(S(=O)(=O)N(C)c2ccc(OCC)cc2)ccc1C)C1CCS(=O)(=O)C1 (stereo unspecified) 2.41%
Cc1nnc(SCC(=O)Nc2ccccc2)n1CCc1ccccc1 -1.11%
CC1(C)CC(NS(=O)(=O)c2ccccc2)CC(C)(C)N1 13.5%
CC1(C)CC(NC(=O)C(c2ccccc2)c2ccccc2)CC(C)(C)N1 -4.99%
CC(C)(C)c1cc(NC(=O)CCSc2nnc3ccccn23)cc(C(C)(C)C)c1 -5.51%
O=C1CCC/C1=C/Nc1ccc(Cl)cc1 -0.33%
O=C1/C(=C/Nc2ccc3c(c2)OCO3)CCc2ccccc21 27.2%
O=C1/C(=C\c2ccc3c(c2)OCO3)CCC/C1=C/c1ccc2c(c1)OCO2 1.07%
O=C1CCCC/C1=C/Nc1ccc(C(=O)O)cc1 28.3%
CC(C)(C)NC(=O)Cn1c(=O)c(=O)n(Cc2ccccc2)c2ccc(Cl)cc21 -13.9%
NS(=O)(=O)c1ccc(NC(=S)N2CCN(c3ccc(Cl)c(Cl)c3)CC2)cc1 -1.39%
Cc1ccc(-n2ncc3c(NCc4cccnc4)ncnc32)cc1C -0.06%
CC(=O)Nc1ccc2c(COC(=O)CC3Sc4ccccc4NC3=O)cc(=O)oc2c1 (stereo unspecified) -2.31%
COCCN(C(=O)COC(=O)CCn1c(C)csc1=O)c1c(N)n(Cc2ccccc2)c(=O)[nH]c1=O 3.17%
COC(=O)[C@@H](N)Cc1ccc(O)cc1 1.26%
COC(=O)C(N)Cc1ccc(O)c(O)c1 (stereo unspecified) 21.5%
CC(NC(=O)Cn1cnnn1)C12CC3CC(CC(C3)C1)C2 (stereo unspecified) -1.37%
COc1ccc(/C=N/NC(=O)CCN2CCN(c3ccccc3)CC2)c(OC)c1OC 8.69%
O=C(Cc1csc(N2CCOCC2)n1)N/N=C/c1ccccc1C(=O)O 6.57%
O=C(Cc1csc(N2CCOCC2)n1)N/N=C/c1ccc(Cl)cc1Cl -5.97%
O=C(CCN1CCN(c2ccccc2)CC1)N/N=C/c1ccccc1O -5.36%

— PubChem BioAssay AID1117319 (Southern Research Institute, 2015)
